Compound activity: PubChem, several laboratories
EWS-Fli block – blocks EWS/Fli oncoprotein-driven transcription | A673 NR0B1-luciferase reporter, viability-normalised | inhibition, % at 12.6 µM | 350,000 tested, 0.67% active;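 active means mean inhibition of at least 50% after viability correction, with every replicate also passing that limit; inconclusive means mean reaches 50% but only one of two replicates passes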;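 further: firefly luciferase signal divided by Alamar Blue viability fluorescence both relative to DMSO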
Shn3 3UTR inh – inhibitors of Schnurri-3 3'UTR reporter in osteoblasts; Clone20 osteoblast Shn3 3'UTR firefly luciferase, 24 h; inhibition, % at 12.5 µM; 360,000 tested, 0.52% active;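 active means mean inhibition of at least 75% with every replicate also reaching 75%; inconclusive means mean inhibition at least 75% but some replicate below; inactive means mean inhibition below 75%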
PAX8 reporter – lowers PAX8-driven luciferase in RMG-I cells | 360,000 tested, 1.2% active | inhibition, % at 12.6 µM | RMG-I TPO-luciferase reporter, SteadyGlo, 24 h;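 active means mean replicate inhibition at least 60% with every replicate also reaching 60%; inconclusive means only one of the two criteria is met; inactive means mean below 60% and not all replicates reaching 60%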;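 further: luciferase light reporting Pax8 driven TPO promoter activity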
LGR2 inh – blocks bursicon-induced cAMP signaling via Drosophila LGR2. inhibition, % at 9.99 µM. 380,000 tested, 0.35% active. HEK293 LGR2, CRE-luciferase, bursicon-stimulated, 4 h;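 active means drop in luminescence signal, shown as inhibition above about 50% in the replicate tests, limit read from the data, passing the limit was not always enough; inconclusive means probably only some replicates passing the limit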;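 further: agonist challenge used bursicon conditioned medium at about half maximal strength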
CF NFkB block – cystic fibrosis NF-kB activation inhibition; KKLEB NF-kB-GFP reporter, PAF-induced, GFP fluorescence overnight; inhibition, % at 5 µM; 360,000 tested, 0.86% active; AID 588850;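 active means at least 50% inhibition at 5 µM, scaled per plate between neutral and stimulator controls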;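 further: PAF is a Pseudomonas aeruginosa culture filtrate used as stimulus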
KKLEB tox – CF airway cell cytotoxicity counter-screen; 360,000 tested, 0.36% active; activity change (cytotoxicity), % at 5 µM; KKLEB CF airway cells viability, ATPlite luminescence, overnight; active compounds read low; cells stimulated with P. aeruginosa culture filtrate; AID 602141;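 active means corrected activity change at or below -50% at 5 µM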
A number is an active result; – = inactive; ? = inconclusive; · = no result shown; ! = not active in a repeat. Only some compounds are listed: those with a hit (about 2% of all), similar ones and a draw of the others.

SMILES	EWS-Fli block	Shn3 3UTR inh	PAX8 reporter	LGR2 inh	CF NFkB block	KKLEB tox
C=C1[C@@H](O)[C@H](CC(C)C)N(Cc2ccccc2Br)S1(=O)=O	–	–	–	–	89.4	-96.4
COc1ccc(-c2ccccc2[C@H]2[C@@H](CO)N(C(=O)NC3CCCCC3)[C@H]2C#N)cc1	–	·	·	–	·	·
C[C@@H]1CN([C@@H](C)CO)C(=O)CCCn2nncc2CO[C@H]1CN(C)S(=O)(=O)c1ccc(Cl)cc1	–	–	102!	–	–	–
Cc1cccc(-c2ccc([C@H]3[C@H](CO)N4C(=O)CN(C(=O)CN5CCOCC5)C[C@@H]34)cc2)c1	·	·	·	–	·	·
CCCN1C[C@@H](C)[C@@H](OC)CN(C)C(=O)c2cc(NC(=O)c3cnccn3)ccc2OC[C@H]1C	–	·	·	–	·	·
CCCNC(=O)N(C)C[C@@H]1Oc2ncc(C#CCC(C)C)cc2C(=O)N([C@@H](C)CO)C[C@@H]1C	–	·	–	–	·	·
CO[C@H]1CN(C)C(=O)c2cc(NC(=O)Nc3cccc(F)c3)ccc2OC[C@H](C)N(C(=O)C2CC2)C[C@@H]1C	–	·	–	–	·	·
CCCCC(=O)NC(c1ccc(Cl)cc1Cl)c1ccc2cccnc2c1O (centres undefined)	–	93.2	65.6	–	–	–
C[C@@H]1CN([C@H](C)CO)S(=O)(=O)c2ccc(C#Cc3ccccc3F)cc2O[C@H]1CN(C)C(=O)c1ccc2c(c1)OCO2	–	–	63!	–	–	–
O=C(C[C@H]1CC[C@H]2[C@@H](COC[C@@H](O)CN2S(=O)(=O)c2ccccc2F)O1)NCc1ccccc1Cl	–	·	–	–	·	·
CC(=O)Nc1ccc(CNc2nc(NC(C)C)nc3cc(-c4ccccc4)sc23)cc1	60.3	–	73.1	–	–	-55.7
CO[C@H]1CN(C)C(=O)c2ccc(NC(=O)Nc3ccc4c(c3)OCO4)cc2OC[C@H](C)NC[C@@H]1C	·	·	–	–	·	·
CCCNC(=O)C[C@H]1CC[C@@H]2[C@H](COc3ccc(NC(=O)Cc4ccccc4)cc3C(=O)N2C)O1	–	·	–	–	·	·
COCC(=O)N[C@@H]1CC[C@@H](CC(=O)NCc2ccccc2OC)O[C@@H]1CO	–	·	–	79	·	·
CN(C)/C=C1\C(=O)ON=C1c1ccccc1	–	–	–	–	–	–
C=C1C(=O)O[C@H]2[C@H]1[C@@H](O)CC(=C)[C@@H]1CC(=O)[C@@H](C)[C@H]21	·	–	·	·	85	–
Cc1ccc(-c2csc(/C(C#N)=C/Nc3ccc4c(c3)OCCO4)n2)cc1	–	–	–	–	68	-66
Cc1ccccc1/C=C/c1cc[n+](C)cc1	–	–	–	–	–	–
Cc1ccc(C2=NOC(=O)/C2=C\C=C\c2ccccc2)cc1	54	95	–	–	92	-61
C[C@@H]1CN([C@@H](C)CO)C(=O)c2ccccc2-c2ccccc2CO[C@@H]1CN(C)C(=O)CCN(C)C	–	·	–	–	·	·
Cn1c(CCN2CCN(c3ccccn3)CC2)nc2cc(NC(=O)COc3ccccc3)ccc21	·	–	66	–	–	–
O=C(NCC(c1cccs1)N1CCOCC1)c1cc(F)cc(F)c1 (centres undefined)	53	–	–	–	–	–
CCn1cc(C(=O)NCc2ccco2)c(=O)c2cc(S(=O)(=O)N3CC(C)CC(C)C3)ccc21 (centres undefined)	·	85.0	63.3	·	–	–
CCCCN(C)CCCNC(=O)c1cn(CC)c2ccc(S(=O)(=O)N3CCc4ccccc4C3)cc2c1=O	–	–	–	–	–	–
C[C@@H]1CN([C@H](C)CO)C(=O)c2cc(NC(=O)Nc3ccc(F)cc3)ccc2O[C@H]1CN(C)C(=O)Nc1cccc2ccccc12	–	·	–	–	·	·
SMILES	EWS-Fli block	Shn3 3UTR inh	PAX8 reporter	LGR2 inh	CF NFkB block	KKLEB tox
CC(=O)N(C)c1ccc(N=Nc2ccc3ncccc3c2)cc1	–	–	–	66.4	–	–
O=C(Nc1nc2ccccc2s1)c1ccc2sc([C@H]3C[C@H](O)[C@@H](CO)O3)nc2c1	–	–	–	98	–	–
CCNC(=O)c1cc2c(c(-c3cccc(-c4ccncc4)c3)n1)[C@H](CCO)N(S(=O)(=O)CC)C2	55	·	·	–	·	·
C[C@H](CO)N1C[C@H](C)[C@@H](CN(C)Cc2ccc(-c3ccccc3)cc2)Oc2ncc(-c3cccnc3)cc2C1=O	68.7	·	·	–	·	·
N#C[C@@H]1[C@@H](c2ccccc2-c2ccc(F)cc2)[C@H](CO)N1C(=O)NC1CCCC1	–	·	·	–	·	·
CN(C)c1ccc(/C=C/c2ccc3ccccc3n2)cc1	·	88	·	93	–	-80
CCCN(C)C[C@H]1OCCCC[C@H](C)Oc2ccc(NS(=O)(=O)c3ccc(C)cc3)cc2C(=O)N([C@H](C)CO)C[C@H]1C	·	·	–	–	·	·
C[C@@H]1CCCCO[C@H](CN(C)Cc2ccccc2)[C@@H](C)CN([C@@H](C)CO)C(=O)c2cc(NS(=O)(=O)c3ccccc3)ccc2O1	–	·	–	–	·	·
COc1ccccc1N=C1SC(C(=O)Nc2cccc(Cl)c2Cl)C(N)=C1C(N)=O (centres undefined)	55	–	–	–	–	–
C[C@@H]1CCCCO[C@H](CN(C)Cc2ccc(C(F)(F)F)cc2)[C@H](C)CN([C@H](C)CO)C(=O)c2cc(NC(=O)Nc3ccc4c(c3)OCO4)ccc2O1	–	·	67	–	·	·
CCNC(=S)Nc1ccc(Cl)cc1	–	–	–	·	–	–
C/C1=C\CCC2C(/C=C(\C)CC1)OC(=O)C2CN1CCCCC1 (centres undefined)	–	–	68	–	–	–
O=C(/C=C/c1cccc(Cl)c1)c1ccc([N+](=O)[O-])o1	76.7	95.3	102.9	86.1	87.1	–
COc1ccc(/C=C(\C#N)C(=O)NC(C)c2ccccc2)cc1O (centres undefined)	–	–	–	–	–	–
CC(=NNC(=S)N1CC2CCC(CC2)C1)c1cccc(C)n1	–	81.4	–	–	–	–
OC[C@H]1Nc2ccc(C#Cc3ccc(F)cc3)cc2[C@H]2[C@@H]1CCN2Cc1nccs1	–	·	–	–	·	·
C[C@@H]1CN([C@@H](C)CO)C(=O)c2cc(NC(=O)Nc3ccccc3)ccc2O[C@@H](C)CCCCO[C@H]1CN(C)Cc1ccc(C(F)(F)F)cc1	–	·	72	–	·	·
CCOc1cc(N2CCOCC2)c(OCC)cc1NC(=O)c1cc(-c2ccco2)nc2ccccc12	–	92	·	–	99	–
Cc1ccc(S(=O)(=O)Nc2ccc3c(c2)C(=O)N([C@H](C)CO)C[C@H](C)[C@@H](CN(C)C(=O)Nc2ccc(C(F)(F)F)cc2)OCCCC[C@@H](C)O3)cc1	–	·	–	–	·	·
CCOc1ccc2ccccc2c1/C=N\NC(=O)OC	–	–	141	–	–	–
O=C1[C@H](Cc2ccccc2)NCCCC[C@@H](c2ccc(Cl)cc2)N1Cc1ccccc1	–	–	–	–	–	–
Fc1ccc(CSc2ccc(-c3ccco3)nn2)cc1	–	–	131	–	–	–
COc1ccc(S(=O)(=O)Nc2ccc3c(c2)C(=O)N([C@@H](C)CO)C[C@@H](C)[C@H](CN(C)Cc2ccc4c(c2)OCO4)O3)cc1	–	·	–	–	·	·
C[C@@H](NC(=O)C[C@@H]1CC[C@H]2[C@@H](COC[C@@H](O)CN2C(=O)Nc2cccc(Cl)c2)O1)c1ccccc1	–	·	–	–	·	·
Cc1ccc(S(=O)(=O)N2CCN(c3ncnc4sccc34)CC2)cc1	–	87	·	–	–	–
